In PubChem BioAssay (NCI):
Compounds without any hit were thinned out: in the full panel of roughly 83,000, 20% have a hit.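 Compound tested at a single concentration for 48 hours in 96-well plates; a percent growth value below 10 was scored as active.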 Activity calls are given as the source filed them.

Tests used:
Experiment in all cases: NCI-60 one-dose screen, 48 h (100 = growth as untreated, 0 = no growth, -100 = all killed)
Conditions in all cases: 10 µM unless noted
NCI/ADR-RES ovarian = system: NCI/ADR-RES ovarian
T-47D breast = system: T-47D breast
BT-549 breast = system: BT-549 breast
MDA-MB-435 melanoma = system: MDA-MB-435 melanoma
SW-620 colon = system: SW-620 colon
MCF7 breast = system: MCF7 breast
HCT-116 colon = system: HCT-116 colon
HCC-2998 colon = system: HCC-2998 colon
KM12 colon = system: KM12 colon

Measured: growth

COc1cc2c(=O)n(C3CCCCCCC3)c3c4cc[nH]c4ncc3c2cc1OC
inactive: NCI/ADR-RES ovarian 40.5% | T-47D breast 39.5% | BT-549 breast 44.6% | MDA-MB-435 melanoma 57.9% | SW-620 colon 56.8% | MCF7 breast 39.1% | HCT-116 colon 31.5% | HCC-2998 colon 96.2% | KM12 colon 19.1%

COc1ccc(/C=C\c2cc(OC)c(OC)c(OC)c2)c(NS(=O)(=O)c2ccc(C)cc2)c1O
inactive: T-47D breast 96.4% | BT-549 breast 30.6% | SW-620 colon 24.9% | MCF7 breast 14.3% | HCC-2998 colon 18.7%
active: NCI/ADR-RES ovarian 7.57% | MDA-MB-435 melanoma -33.1% | HCT-116 colon 8.54% | KM12 colon 3.96%

O=C(CC1(O)C(=O)Nc2ccccc21)c1ccc(C(=O)NCC2CCC3(CC2)OOC2(CCCCC2)OO3)cc1 (stereo unspecified)
inactive: NCI/ADR-RES ovarian 86.9% | T-47D breast 31.8% | BT-549 breast 80.1% | MDA-MB-435 melanoma 81.6% | SW-620 colon 86.4% | MCF7 breast 62.9% | HCT-116 colon 65.9% | HCC-2998 colon 106% | KM12 colon 77.4%

CC(=O)OC[C@]1(C)C=C2C(=O)[C@](C)(O)C3(CC3)C(C)=C2[C@H]1OC(=O)N(C)CCN(C)C(=O)OC(C)(C)C
active: NCI/ADR-RES ovarian -2.04% | T-47D breast 8.4% | BT-549 breast -32.8% | MDA-MB-435 melanoma -47% | MCF7 breast 2.67% | HCT-116 colon 3.86% | HCC-2998 colon 6.65%
inactive: SW-620 colon 10.4% | KM12 colon 13%

Cn1cc(-c2csc(-c3cn(CCN4CCOCC4)c4ccccc34)n2)c2cccnc21
inactive: NCI/ADR-RES ovarian 31.4% | BT-549 breast 45.1% | MDA-MB-435 melanoma 65.1% | SW-620 colon 83.1% | MCF7 breast 30.7% | HCT-116 colon 72.9% | HCC-2998 colon 99.2% | KM12 colon 56.5%
active: T-47D breast 2.94%

CN(C)C(=O)Oc1ccccc1-c1ccccc1
inactive: NCI/ADR-RES ovarian 102% | T-47D breast 93.3% | BT-549 breast 90.7% | MDA-MB-435 melanoma 112% | SW-620 colon 109% | MCF7 breast 105% | HCT-116 colon 111% | HCC-2998 colon 96.1% | KM12 colon 103%

CC(=O)[O][Hg][c]1c(N)c(C)cc(C)c1F
inactive: NCI/ADR-RES ovarian 74.6% | HCT-116 colon 25.7% | HCC-2998 colon 93.7% | KM12 colon 81.4%
active: T-47D breast -20% | BT-549 breast -14% | MDA-MB-435 melanoma -60.5% | SW-620 colon -19.5% | MCF7 breast -5.09%

Cn1cc(C=O)c2nccnc21
inactive: NCI/ADR-RES ovarian 105% | T-47D breast 104% | BT-549 breast 151% | MDA-MB-435 melanoma 106% | SW-620 colon 110% | MCF7 breast 91.4% | HCT-116 colon 116% | HCC-2998 colon 109% | KM12 colon 119%

O=C1NC(=O)C(=Cc2ccc(OCCCCC3CCCCC3)c(Cl)c2)C(=O)N1
inactive: NCI/ADR-RES ovarian 107% | T-47D breast 91.6% | BT-549 breast 95.1% | MDA-MB-435 melanoma 102% | SW-620 colon 98% | MCF7 breast 88.8% | HCT-116 colon 91.3% | HCC-2998 colon 102% | KM12 colon 104%

COC(=O)[C@@H](C[C@H](Cc1ccccc1)NC(=O)c1csc([C@@H](C[C@H](C(C)C)N(C)C(=O)[C@@H](NC(=O)[C@H]2CCCCN2C)C(C)C)OC(C)=O)n1)NC(=O)OCc1ccccc1
inactive: NCI/ADR-RES ovarian 13.9% [9.5 µM] | T-47D breast 78.8% [9.5 µM] | SW-620 colon 26.1% [9.5 µM] | MCF7 breast 27.8% [9.5 µM] | HCC-2998 colon 19.5% [9.5 µM]
active: BT-549 breast -28% [9.5 µM] | MDA-MB-435 melanoma -36% [9.5 µM] | HCT-116 colon 1.64% [9.5 µM] | KM12 colon 1.08% [9.5 µM]

O=C1NC(=O)C(=Cc2cccn2CCCCCn2c3ccccc3c(=O)c3ccccc32)C(=O)N1
inactive: NCI/ADR-RES ovarian 99.5% | T-47D breast 87.3% | BT-549 breast 104% | MDA-MB-435 melanoma 97.7% | SW-620 colon 105% | MCF7 breast 84.7% | HCT-116 colon 82.2% | HCC-2998 colon 105% | KM12 colon 103%

COc1cc(NCCCN=C(N)N)c2ncccc2c1
active: T-47D breast -0.911% | MCF7 breast -51.3%
inactive: NCI/ADR-RES ovarian 108% | BT-549 breast 65.9% | MDA-MB-435 melanoma 103% | SW-620 colon 92.8% | HCT-116 colon 78.1% | HCC-2998 colon 94.3% | KM12 colon 49.3%

COC(=O)[C@@H](C)C[C@H](Cc1ccccc1)NC(=O)c1csc([C@@H](C[C@H](C(C)C)N(C)C(=O)[C@@H](NC(=O)[C@H]2CCCCN2C)C2CCCCC2)OC(C)=O)n1
inactive: NCI/ADR-RES ovarian 10.6% | T-47D breast 39.1% | SW-620 colon 19.1% | MCF7 breast 18.3% | HCC-2998 colon 10.3%
active: BT-549 breast -11.8% | MDA-MB-435 melanoma -47.6% | HCT-116 colon -22.1% | KM12 colon 2.88%

COc1ccc(Nc2ccnc3cc(Cl)ccc23)cc1CN(CCCl)CCCl
active: NCI/ADR-RES ovarian -40.4% | T-47D breast -7.47% | BT-549 breast -50.6% | MDA-MB-435 melanoma -88.3% | SW-620 colon -28.6% | MCF7 breast -10.7% | HCT-116 colon -79.8% | HCC-2998 colon -79.5% | KM12 colon -62.6%
